# Only some compounds are listed: those with a hit (about 27% of all), similar ones and a draw of the others.
# PTK2B oligo ant: blocks oligomerization of human Pyk2 in cells; Q14289; Q293 cells, Pyk2 FERM NanoBiT luminescence; hits give low values; z-score (the deposit names both 25 µM and 10 µM); 99,000 tested, 0.83% active;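 active = Z-score of -3 or lower, scaled per plate to the spread of control and sample wells; inactive = z-score above -3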;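 note: negative z-score means lost luminescence so less FERM oligomerization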
# Target sequence (Q14289 whole entry, looked up): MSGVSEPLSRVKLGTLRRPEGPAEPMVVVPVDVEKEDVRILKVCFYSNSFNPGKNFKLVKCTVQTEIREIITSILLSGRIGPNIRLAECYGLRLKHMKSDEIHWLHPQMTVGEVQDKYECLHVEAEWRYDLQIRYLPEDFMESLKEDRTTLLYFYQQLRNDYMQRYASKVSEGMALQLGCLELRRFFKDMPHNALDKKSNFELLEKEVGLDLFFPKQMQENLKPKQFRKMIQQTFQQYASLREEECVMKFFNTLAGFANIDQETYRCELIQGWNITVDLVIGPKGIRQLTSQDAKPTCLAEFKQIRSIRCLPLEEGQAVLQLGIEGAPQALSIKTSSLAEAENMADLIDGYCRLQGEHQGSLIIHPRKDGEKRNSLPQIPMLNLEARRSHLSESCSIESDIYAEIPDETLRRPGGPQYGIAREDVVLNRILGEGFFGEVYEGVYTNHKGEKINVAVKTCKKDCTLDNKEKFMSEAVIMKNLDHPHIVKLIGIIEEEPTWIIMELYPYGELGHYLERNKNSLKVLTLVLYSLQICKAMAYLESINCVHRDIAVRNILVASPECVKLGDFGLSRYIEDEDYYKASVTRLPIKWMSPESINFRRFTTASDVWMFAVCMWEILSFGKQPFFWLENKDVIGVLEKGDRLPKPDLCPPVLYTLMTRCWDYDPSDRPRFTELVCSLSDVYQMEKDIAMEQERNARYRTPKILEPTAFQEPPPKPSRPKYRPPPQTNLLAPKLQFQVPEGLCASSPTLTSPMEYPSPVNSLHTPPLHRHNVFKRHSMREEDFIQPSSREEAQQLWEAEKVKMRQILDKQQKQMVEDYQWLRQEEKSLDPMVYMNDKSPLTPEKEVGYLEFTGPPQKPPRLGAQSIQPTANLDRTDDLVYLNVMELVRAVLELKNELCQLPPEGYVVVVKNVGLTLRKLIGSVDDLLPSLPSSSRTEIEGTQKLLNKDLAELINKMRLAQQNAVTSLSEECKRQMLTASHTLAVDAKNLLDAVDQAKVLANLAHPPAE
# Cav32 inh: human Cav3.2 channel inhibition, primary screen; O95180; Cav3.2-expressing cells, Fluo-4 calcium fluorescence FDSS; hits give low values; B-score at 10 µM; 100,000 tested, 4% active; AID 449739;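 active = single-dose well whose peak fluorescence ratio is a statistical outlier from its plate by either plate-standardised score or position-corrected B-score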
# CYP2C9 activ: CYP2C9 (human) activation; 96,000 tested, 1.4% active; activation factor at 5 µM; recombinant CYP2C9, luciferin-H conversion, luminescence; hits give high values; factor 1 = untreated enzyme, 0 = blocked; P11712;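 active = activation factor of 2 or more for CYP2C9 at a 5 µM dose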;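 note: 0 = sulfaphenazole-blocked wells and 1 = vehicle-only wells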
# CYP2C9 inh: blocks human cytochrome P450 2C9; AID 777; 96,000 tested, 20% active; CYP2C9 Supersomes, luciferin-H conversion, luminescence; P11712; inhibition, % at 5 µM;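 active = blocking of liver enzyme CYP2C9 beyond about 50% at 5 µM, limit read from the data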
# CYP2C19 inh: inhibitors of human CYP2C19. 96,000 tested, 21% active. inhibition, % at 5 µM. P33261. AID 778. CYP2C19 Supersomes, luciferin-H EGE luminescence, 30 min;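 active = CYP2C19 inhibition above a set limit at 5 µM in the primary screen, cut at about 50% in these data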;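 note: plate controls were negative control wells for no effect and 2.5 mM tranylcypromine positive control for full effect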
# CYP2C19 act: increases human CYP2C19 enzyme activity; P33261; recombinant CYP2C19, luciferin-H EGE luminescence; hits give high values; 0 = fully inhibited enzyme, 1 = untreated enzyme; activation factor at 5 µM; 96,000 tested, under 10 active; AID 1025;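 active = activation factor of at least 2 at 5 µM in the primary screen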;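 note: 0 = wells with 2.5 mM tranylcypromine and 1 = vehicle-only wells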
# * hit, by the source's call; x = no result shown.
SMILES,PTK2B oligo ant,Cav32 inh,CYP2C9 activ,CYP2C9 inh,CYP2C19 inh,CYP2C19 act
CC(=O)c1ccccc1NC(=O)CSc1nnc2ccccn12,x,x,1.1,-6,3,1
CC1CCN(C(=O)C2Cc3ccccc3CN2S(=O)(=O)c2ccc(F)cc2)CC1 (stereo unspecified),0.86,-1.9,0.8,21,20,0.8
Cc1onc(-c2ccccc2)c1C(=O)Nc1nc(-c2ccccc2)cs1,-2.8,-3.4,0.3,72*,70*,0.3
Cc1cccc(Cn2c(C(C)(C)C)cc3cccnc32)c1,0.52,-1.6,1,-5,9,0.9
O=C(CN1CCN(S(=O)(=O)c2ccc(Cl)cc2)CC1)Nc1ccc2c(c1)OCCO2,-0.64,-0.72,0.9,14,42,0.6
Cn1c(=O)c2c(nc(CN3CCN(c4ccccc4)CC3)n2Cc2ccccc2Cl)n(C)c1=O,-0.63,0.018,1.1,-13,-1,1
C=CCNC(=O)c1cccc(C(F)(F)F)c1,0.57,0.029,1,5,10,0.9
CCOc1ccccc1OCC(=O)Nc1nnc(COC)s1,-0.79,0.087,x,x,x,x
COc1ccc(/C=C/C(=O)Nc2cc(C(F)(F)F)ccc2Cl)cc1OC,-0.27,x,x,x,x,x
Cc1ccc(C(=O)c2c(NC(=O)c3cccnc3)sc3c2CCCC3)cc1,-1.7,-2.9,0.8,15,24,0.8
CCC1(c2ccccc2)NC(=O)N(CC(=O)Nc2cccc(C#N)c2)C1=O (stereo unspecified),0.51,-1.2,0.5,46,71*,0.3
CC(C)OC(=O)CSc1nnc2n1C(C)(C)Cc1ccccc1-2,1.1,0.49,0.5,53*,49,0.5
CCOC(=O)/C=c1\s/c(=C\c2ccc3c(c2)OCCO3)c(=O)n1CC(=O)NCC1CCCO1 (stereo unspecified),-1.2,-0.46,0.4,58*,73*,0.3
Cc1ccc(CN2CCN(c3ccccn3)CC2)s1,1.5,0.39,0.5,50*,90*,0.1
C/C(=N\O)c1ccccc1C(=O)O,-3.3*,-0.47,1,-2,-7,1.1
COC(=O)C(C)Oc1ccc(=O)[nH]n1 (stereo unspecified),0.64,0.38,1.1,-7,-3,1
CCNC(=S)NCCN1CCCCC1,0.4,1.5,0.9,7,5,0.9
CCC(C)(C)C(=O)Nc1ncc(S(=O)(=O)c2ccc([N+](=O)[O-])cc2)s1,-0.55,-5.2*,0.7,26,27,0.7
CCOC(=O)c1oc2ccccc2c1NC(=O)c1cccc(OC)c1OC,-1.5,-2.1,0.3,66*,67*,0.3
Cc1nnsc1C(=O)Nc1cccc(Cl)c1Cl,0.09,1.4,x,x,x,x
N#Cc1cccc(NC(=O)c2nc(-c3ccccc3)n(-c3ccccc3)n2)c1,-2.6,-0.29,0.7,28,39,0.6
COc1cc(NC(=O)c2cccs2)c(C(=O)OCC(=O)NCc2ccco2)cc1OC,-0.79,-0.029,0.2,82*,27,0.7
O=C(COc1ccc2c(c1)CCC2)N1CCc2ccccc21,-0.22,-1.6,1.4,-42,3,1
Nc1ccccc1Oc1ncc(C(F)(F)F)cc1Cl,0.25,0.2,1.2,-20,72*,0.3
O=C(Cc1cccs1)Nc1nc2c(ccc3ccccc32)s1,-0.55,-0.34,0.4,64*,41,0.6
SMILES,PTK2B oligo ant,Cav32 inh,CYP2C9 activ,CYP2C9 inh,CYP2C19 inh,CYP2C19 act
CCN(CC)S(=O)(=O)c1ccc(NC2c3ccccc3C(=O)N2Cc2ccco2)cc1 (stereo unspecified),x,-2.9,0.1,92*,41,0.6
CC1(C)CC(=O)c2sc(NC(=O)c3ccc4ncsc4c3)nc2C1,x,-0.056,0.8,17,-14,1.1
CCOc1cc(-c2noc(-c3ccncc3)n2)cc(Br)c1OC,0.85,-0.86,0.7,32,76*,0.2
CCOC(=O)c1cc(CC)sc1NC(=O)c1ccc(N2C(=O)CCC2=O)cc1,0.04,-1.4,1,1,-8,1.1
CC1CCc2c(sc3ncnc(NCCCOC(C)C)c23)C1 (stereo unspecified),-0.26,-4.7,0.1,89*,98*,0
O=c1[nH][nH]c(C(F)(F)F)c1C=NCc1cccc(Cl)c1,-0.19,-0.0086,0.7,34,68*,0.3
O=C(CSc1nnc(-c2ccccn2)n1Cc1ccco1)c1ccc(-c2ccccc2)cc1,1.2,-2,0.7,28,0,1
